GPR151 ag: human GPR151 activation; Q8TDV0; PathHunter beta-arrestin GPR151 cells, luminescence; activation, % at 11.2 µM; hit rate 1% among 650,000; AID 1508602; in the data active = activation above about 4.9%;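 note: 0% = median of compound wells and 100% = cells with positive control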
TEAD-YAP inh: TEAD-YAP interaction inhibition | hit rate 1.4% among 640,000 | AID 1259422 | HEK-TIYL cells, TEAD-Gal4/YAP UAS-luciferase luminescence | inhibition, % at 9.12 µM; in the data active = inhibition above about 32%;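 note: 0% = median of test compound wells and 100% = reference inhibitor wells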
MITF primary: human MITF inhibition, primary screen; O75030; AlphaScreen MITF homodimerization, bead proximity signal; inhibition, % at 2.6 µM; hit rate 0.91% among 650,000; in the data active = inhibition above about 50%;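 note: 0% = vehicle wells with protein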
Target sequence (O75030 whole entry, looked up): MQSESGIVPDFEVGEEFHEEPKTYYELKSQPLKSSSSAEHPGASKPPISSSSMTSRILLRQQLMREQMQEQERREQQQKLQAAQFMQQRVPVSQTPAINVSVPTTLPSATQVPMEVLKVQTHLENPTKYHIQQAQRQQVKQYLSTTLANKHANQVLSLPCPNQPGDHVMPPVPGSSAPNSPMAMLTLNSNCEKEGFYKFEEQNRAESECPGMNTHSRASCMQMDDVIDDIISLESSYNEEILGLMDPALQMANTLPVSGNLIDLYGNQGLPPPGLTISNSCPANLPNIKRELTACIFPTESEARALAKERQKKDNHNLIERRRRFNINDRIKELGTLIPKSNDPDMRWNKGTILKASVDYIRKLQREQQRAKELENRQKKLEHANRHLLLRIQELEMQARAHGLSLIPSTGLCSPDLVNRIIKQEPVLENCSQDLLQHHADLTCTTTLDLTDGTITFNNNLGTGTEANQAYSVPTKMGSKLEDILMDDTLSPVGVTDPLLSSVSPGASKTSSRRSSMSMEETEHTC
FBW7 activator: human FBW7 E3 ligase activation, primary screen. Q969H0. AlphaScreen FBW7–phospho-cyclin E peptide binding, activator screen. normalized activity (activation), % at 26.1 µM. hit rate 0.13% among 650,000. AID 1259310; in the data active = normalized activity above about 1.9%;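 note: purified mutant Fbw7 with reduced substrate affinity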
The depositor's hits bear a star; ! = a repeat was not active. Most compounds without a hit are left out; they make up all but 3.5% or so of the library.

SMILES | GPR151 ag | TEAD-YAP inh | MITF primary | FBW7 activator
CCOc1ccc(C2C(C#N)=C(N)N(c3ccc(C)cc3)C3=C2C(=O)CCC3)cc1 (centres undefined) | 0.2 | 57.1* | -8.9 | 0.0
CC(C(=O)OCc1ccc(F)cc1)N1C(=O)C(=O)c2cc(Br)ccc21 (centres undefined) | 1.3 | -0.3 | 53.4* | 0.1
Cn1nc2c(c1NC(=O)C1CCCN(S(=O)(=O)c3ccc(Cl)s3)C1)CCC2 (centres undefined) | 0.5 | 33.4* | 2.2 | 0.0
Cc1cc(C)c2nc3s/c(=C\C=C/c4ccccc4)c(=O)n3c2c1 | -0.9 | -4.4 | 20.5 | 0.5
COc1ccc(C(=O)OCC(=O)c2ccccc2)cc1[N+](=O)[O-] | -1.9 | 13.3 | 14.8 | 1.0
O=C1CCCN1CCCNc1nccc(Nc2ccc(Oc3ccccc3)cc2)n1 | -0.5 | 39.3* | -7.4 | -0.1
Cc1ccc(-c2ccc(-c3nnc(N)o3)s2)s1 | -3.8 | -23.8 | -2.6 | 2.3*
N#CC1=C(N)Oc2ccc3ccccc3c2C1c1cccc(F)c1 (centres undefined) | -1.7 | 55.7* | 0.8 | 0.0
CCOC(=O)C1=C(C)NC2=C(C(=O)CC(c3ccccc3)C2)C1c1ccsc1 (centres undefined) | -0.6 | 43.8* | -4.2 | -0.1
COc1ccc(OC)c(CN2CCCC(C(=O)NN)C2)c1 (centres undefined) | 0.2 | -6.9 | 50.2 | -0.3
CCN1CCN(Cc2ccc(OCc3ccccc3)c(OC)c2)CC1 | -0.3 | -4.9 | -1.0 | 0.0
COc1ccc(CN(CCC(c2ccccc2)C2CCOC(C)(C)C2)C(=O)c2ccco2)cc1OC (centres undefined) | -1.0 | 25.6 | 10.1 | -0.1
CN(CCc1ccccn1)Cc1ccc(C(=O)NCc2ccccc2Cl)c(=O)[nH]1 | -3.3 | -3.8 | 3.8 | -0.1
Cc1sc2nc(CSC(C)C(=O)OCC(=O)c3ccc[nH]3)[nH]c(=O)c2c1C (centres undefined) | -0.2 | 5.6 | 1.6 | 0.0
c1cnc2ccc(Nc3nc(NCCN4CCOCC4)c4ncn(-c5ccsc5)c4n3)cc2c1 | 0.3 | 48.3* | 3.8 | -0.1
CSc1ccc(C2C(C#N)=C(N)Oc3cc(C)oc(=O)c32)cc1 (centres undefined) | 0.4 | -8.2 | 3.1 | 0.0
O=c1[nH]cccc1-c1nc2ccc(Cl)cc2s1 | -2.3 | 78.2* | -3.6 | -0.1
O=C(NCCN1CCCCC1)/C(=C/c1ccco1)NC(=O)c1ccccc1 | -0.9 | 7.6 | 11.3 | 0.3
COc1ccc(-c2cc(=O)c3ccc(O)cc3o2)cc1 | -2.7 | 55.7* | -1.3 | 0.1
O=C(C1CCN(Cc2cc(Cl)ccc2O)CC1)N1CCN(Cc2ccccc2)CC1 | 0.9 | 5.5 | 59.1* | 0.1
COc1ccc(C2(C)C(=O)c3ccccc3C2=O)cc1 | -1.3 | 11.0 | 9.9 | 0.8
Cc1ccc(C(=O)N2CCN3C(=O)[C@@H]([C@H](C)O)NC(=O)[C@H]3C2)cc1 | -0.7 | -6.6 | 10.7 | 0.0
COc1c(Cl)cc(C(=O)NN)cc1Cl | -0.7 | 56.2* | 5.6 | -0.1
CCOC(=O)c1c(NC(=O)CSc2ccccc2)sc(CC)c1-c1ccccc1 | 1.9 | -5.2 | 70.1* | 0.1
COc1ccc(CN2CCC(C(=O)NCCc3ccccc3)CC2)cc1 | 0.7 | 0.4 | 36.2 | 0.1
SMILES | GPR151 ag | TEAD-YAP inh | MITF primary | FBW7 activator
Cc1cc(C(=O)CSc2nc(N)cc(=O)[nH]2)ccc1F | -1.1 | -13.9 | -12.8 | -0.3
O=C(c1ccccc1)c1ccc(OCCCCN2CCOCC2)cc1 | -1.8 | -3.5 | 47.6 | 0.6
CCOc1cccc(/C(O)=C2\C(=O)C(=O)N(CCCn3ccnc3)C2c2ccc(C)o2)c1 (centres undefined) | -0.2 | -7.7 | 7.3 | -0.2
NC(=O)c1sc2nc3c(c(-c4cccs4)c2c1N)CCCCC3 | 0.7 | 36.1* | -4.8 | 0.1
CC(=O)Oc1ccc(N2C(=O)C3C(C2=O)C2C=CC3C23CC3)cc1 (centres undefined) | 2.4 | -11.3 | -36.7 | 0.0
CCc1c(C)[nH]c2c1C(=O)CCC2 | -0.7 | 6.9 | -4.5 | -0.2
O=C1OCC2=C1C(c1ccccc1Br)c1cc3c(cc1N2)OCO3 (centres undefined) | 0.2 | 39.9* | 6.6 | 0.0
c1ccc(-c2cc(NCc3ccncc3)nc(-c3ccccn3)n2)cc1 | 0.1 | 37.2* | 18.6 | -0.5
N[C@H](Cc1ccc(Cl)cc1)c1nc2ncc(-c3ccncc3)cc2[nH]1 | -0.7 | 20.8 | 13.8 | -0.6
COc1ccc(-c2nc(NC3CCN(Cc4ccccc4)CC3)c3ncn(-c4ccsc4)c3n2)cc1 | 0.2 | -0.2 | 9.8 | 0.0
CCOC(=O)c1oc2c(O)c(O)ccc2c(=O)c1-c1nncn1-c1ccccc1 | 0.3 | 1.4 | 82.4* | -1.3
CCN(C(C)=O)c1nnc(-c2ccc(C)cc2)s1 | -4.1 | 47.5* | -1.0 | -0.1
COc1cccc(C(=O)COC(=O)CCC(=O)Nc2ccc([N+](=O)[O-])cc2)c1 | 1.4 | 0.3 | -0.2 | -0.1
C=CCNC(=O)/C(C#N)=C/c1c(Oc2ccccc2C)nc2ccccn2c1=O | -1.9 | 32.1* | -11.1 | 0.0
COc1cc(C(c2sc3nc(C)nn3c2O)N2CCCC(C)C2)cc(OC)c1OC (centres undefined) | -0.4 | 0.1 | -10.2 | -0.1
Cc1c(C#N)c(NC(=O)CCl)n(Cc2ccco2)c1C | -0.4 | 32.1* | -14.4 | 0.1
COCCNC(=O)CN(C(=O)CCC(=O)Nc1ccccn1)c1ccc2c(c1)OCO2 | -0.8 | -4.6 | 8.3 | 0.4
CC(=O)N(C1=C(N2CCCC2)C(=O)c2ccccc2C1=O)c1ccc(F)c(F)c1 | -3.6 | 22.3 | -17.6 | 0.0
CCC(=O)NC(c1ccc(N(C)C)cc1)c1ccc2cccnc2c1O (centres undefined) | -0.2 | 68.6* | 35.0 | -2.0
COc1ccc(Cl)cc1NC(=O)Nc1nnc(Cc2ccc(F)cc2)o1 | -1.7 | -0.7 | 7.3 | 0.8
O=c1c2cccnc2n(Cc2cccc(F)c2)c(=O)n1Cc1ccc(F)cc1 | -0.7 | -6.1 | -4.5 | -0.2
Cc1ccc2c(c1)C(c1ccccc1)CC(C)N2C(=O)c1ccco1 (centres undefined) | 0.2 | 50.5* | -0.9 | 0.0
Cc1ccccc1OC(=O)Nc1ccc(Cl)cc1 | 0.6 | -3.2 | -1.1 | 0.0
O=C(COc1ccc(F)cc1)Nc1ccc2c(c1)C(=O)NCCO2 | 0.6 | 41.5* | 8.5 | 0.0
COC(=O)C1=C(C)NC(C)=C(C#N)C1c1cccs1 (centres undefined) | -1.1 | 34.6*! | -12.2 | 0.0
COc1cccc(/C=N/NC(=O)c2ccc(N(C)S(=O)(=O)c3ccccc3)cc2)c1O | 1.1 | 80.3* | 12.8 | -0.2
COc1ccc(CN2CCc3cc(OC)c(OC)cc3C2)cc1 | -1.0 | 0.3 | 17.9 | 0.8
O=c1[nH]c2ccccc2c(O)c1O | -0.7 | 38.4* | 7.8 | 0.0
